Measured values: the supplement of paper PMC10646978
± gives the standard deviation.

Key:
Conditions in all cases: modulator concentration 10 µM
[1] = tested on: RAW-Dual (murine macrophage reporter line); test: NF-kB reporter (SEAP) activity fold change vs agonist alone; higher = enhanced NF-kB activity
How it was run: (§1)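 Compound reached 10 μM final in each well by pin transfer, onto RAW-Dual murine macrophage reporter cells seeded at 50 000 per well in 384-well plates. After 1 hour at 37 °C, the cells were stimulated overnight with a PRR agonist. SEAP in the supernatant was read with QUANTI-Blue at 620 nm absorbance for NF-κB, and Lucia luciferase was read with QUANTI-Luc luminescence for IRF. Each signal was turned into fold change against the mean agonist-only control on the same plate, and two replicate plates were averaged with propagated errors.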

[2] = tested on: RAW-Dual (murine macrophage reporter line); test: IRF reporter (Lucia luciferase) activity fold change vs agonist alone; higher = enhanced IRF activity
How it was run: as §1

[3] = tested on: RAW-Dual (murine macrophage reporter line); test: viability score (confluency relative to resting cells, overnight) (fraction); higher = more viable, active = viable (0.7 or more)
How it was run: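 RAW-Dual macrophages in 384-well plates were exposed overnight to compound at 10 μM final. Confluency was imaged with IncuCyte, and two confluency masks were generated with IncuCyte software over all imaged wells. The viability score is confluency expressed relative to resting cells. Compounds were called viable if both masks exceeded 70% of resting cells.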

[4] = agonist: CpG ODN 1826 0.5 ug/mL

Row | SMILES | NF-kB reporter [1, 4] | NF-kB reporter ([1]; agonist: LPS 0.1 ug/mL) | NF-kB reporter ([1]; agonist: MPLA […]) | IRF reporter ([2]; agonist: 3'3'-cGAMP 10 ug/mL) | IRF reporter ([2]; agonist: LPS 0.1 ug/mL) | IRF reporter ([2]; agonist: MPLA […]) | viability score [3]
1 | CCNc1cc(C)nc(Nc2ccc(NC(=O)c3ccc(OC)c(OC)c3)cc2)n1 | 0.118 ± 0.0094 | 1.32 ± 0.11 | 1.74 ± 0.17 | 0.72 ± 0.023 | 1.19 ± 0.18 | 1.29 ± 0.27 | 0.977 (active)
2 | CC1=C(C(=O)OC2CCCCC2)C(c2ccc(N(C)C)cc2)C2=C(CC(C)(C)CC2=O)N1 (stereo unspecified) | 0.767 ± 0.12 | 0.697 ± 0.08 | 1.16 ± 0.1 | 0.843 ± 0.083 | 0.943 ± 0.071 | 1.04 ± 0.22 | 1 (active)
3 | CCCc1nc(C(C)(C)O)c(C(=O)OCc2oc(=O)oc2C)n1Cc1ccc(-c2ccccc2-c2nnn[nH]2)cc1 [Prestw-1190] | 1.09 ± 0.18 | 1.15 ± 0.2 | 1 ± 0.15 | 0.916 ± 0.036 | 0.987 ± 0.094 | 1.14 ± 0.15 | 1 (active)
4 | CC(C)NCC(O)c1ccc(NS(C)(=O)=O)cc1.Cl (stereo unspecified) | 0.99 ± 0.098 | 1.02 ± 0.057 | 1 ± 0.043 | 1.01 ± 0.056 | 0.978 ± 0.082 | 0.99 ± 0.09 | 1 (active)
5 | O=C(Oc1ccc(O)c(CO)c1)c1ccccc1 | 1.15 ± 0.12 | 1.08 ± 0.071 | 1.06 ± 0.086 | 0.637 ± 0.1 | 0.888 ± 0.098 | 0.769 ± 0.16 | 1 (active)
6 | CC1(C)[C@H](C(=O)O)N2C(=O)C[C@H]2S1(=O)=O | 0.998 ± 0.11 | 1.05 ± 0.079 | 1.06 ± 0.033 | 0.944 ± 0.072 | 0.931 ± 0.038 | 0.859 ± 0.068 | 0.994 (active)
7 | OC(CNC1CCCCC1)Cn1c2ccc(Cl)cc2c2cc(Cl)ccc21 (stereo unspecified) | 0.137 ± 0.03 | 0.219 ± 0.037 | 0.613 ± 0.042 | 0.11 ± 0.058 | 0.302 ± 0.018 | 0.436 ± 0.12 | 0.0501 (inactive)
8 | Cc1cc(NC(=O)c2ccoc2COc2ccccc2)no1 | 1.17 ± 0.063 | 1.08 ± 0.093 | 1.32 ± 0.071 | 1.21 ± 0.061 | 1.21 ± 0.23 | 1.46 ± 0.38 | 0.962 (active)
9 | COc1cccc(N2CC(C(=O)NC3CCN(c4nccn5c(C)nnc45)CC3)CC2=O)c1 (stereo unspecified) | 1.03 ± 0.051 | 1.06 ± 0.092 | 0.955 ± 0.088 | 0.968 ± 0.049 | 1.17 ± 0.073 | 1.08 ± 0.11 | 1.01 (active)
10 | O=C(Nc1ccc(S(=O)(=O)Nc2nccs2)cc1)c1c(F)cccc1F | 0.984 ± 0.1 | 1.02 ± 0.058 | 0.922 ± 0.06 | 0.982 ± 0.026 | 1.52 ± 0.23 | 1.14 ± 0.1 | 1.01 (active)
11 | Cc1ccccc1Oc1ccc(S(=O)(=O)N2CCCC2)cc1 | 0.68 ± 0.03 | 1.02 ± 0.14 | 0.922 ± 0.061 | 0.385 ± 0.018 | 1.03 ± 0.14 | 1.22 ± 0.26 | 0.953 (active)
12 | O=C(CSC1CCCCC1)Nc1cc(C(F)(F)F)ccc1Cl | 0.516 ± 0.045 | 1.38 ± 0.11 | 1.39 ± 0.063 | 1.45 ± 0.14 | 2.2 ± 0.16 | 1.47 ± 0.43 | 1.01 (active)
13 | CC1=CC(C)C2(COC(c3cccnc3)OC2)C(C)C1 (stereo unspecified) | 0.876 ± 0.067 | 0.788 ± 0.12 | 0.695 ± 0.065 | 0.967 ± 0.033 | 1.15 ± 0.18 | 1.1 ± 0.19 | 0.388 (inactive)
14 | O=C(NCC(O)c1ccc(C(F)(F)F)cc1)c1cc(Br)cs1 (stereo unspecified) | 0.931 ± 0.047 | 0.981 ± 0.077 | 0.865 ± 0.043 | 1.14 ± 0.058 | 1.21 ± 0.077 | 1.22 ± 0.14 | 0.66 (inactive)
15 | CN1CCCC(n2nc(Cc3ccc(Cl)cc3)c3ccccc3c2=O)CC1.Cl (stereo unspecified) | 0.135 ± 0.008 | 0.929 ± 0.12 | 1.42 ± 0.26 | 1.12 ± 0.14 | 1.19 ± 0.22 | 1.35 ± 0.4 | 0.587 (inactive)
16 | NC(=O)[C@@H](CCC(F)(F)F)N(Cc1ccc(-c2ncon2)cc1F)S(=O)(=O)c1ccc(Cl)cc1 | 0.744 ± 0.062 | 1.04 ± 0.049 | 1.31 ± 0.16 | 0.949 ± 0.051 | 1.43 ± 0.084 | 1.58 ± 0.13 | 0.997 (active)
17 | CCC(=O)Nc1cccc(NC(=O)c2ccc(F)cc2)c1 | 0.852 ± 0.066 | 0.906 ± 0.12 | 0.977 ± 0.092 | 0.99 ± 0.05 | 1.32 ± 0.092 | 1.39 ± 0.17 | 0.997 (active)
18 | c1cnn(-c2ccc(N=Nc3ccc(-n4cccn4)cc3)cc2)c1 | 0.939 ± 0.087 | 1.05 ± 0.083 | 0.966 ± 0.082 | 0.814 ± 0.037 | 1.09 ± 0.1 | 1.02 ± 0.12 | 0.996 (active)
19 | CC(C)OC(=O)c1c(NC(=O)C2CC=CCC2C(=O)O)sc2c1CCCC2 (stereo unspecified) | 0.92 ± 0.12 | 0.999 ± 0.056 | 0.901 ± 0.054 | 0.965 ± 0.024 | 1.29 ± 0.18 | 1.14 ± 0.28 | 1.01 (active)
20 | COc1ccc2oc(=O)c(C(=O)Nc3ccc(C(=O)O)cc3)cc2c1 | 0.909 ± 0.054 | 1.02 ± 0.1 | 0.953 ± 0.08 | 1.08 ± 0.035 | 1.17 ± 0.11 | 0.959 ± 0.13 | 0.987 (active)
21 | C[C@@H](O)[C@H]1C(=O)N2C(C(=O)O)=C(SCCNC=N)C[C@H]12.O | 0.988 ± 0.074 | 1.01 ± 0.049 | 0.981 ± 0.034 | 0.897 ± 0.086 | 1.04 ± 0.089 | 1.25 ± 0.14 | 0.999 (active)
22 | Cc1ccc(S(=O)(=O)Nc2cc(-c3c(O)ccc4ccccc34)c(O)c3ccccc23)cc1 | 0.941 ± 0.073 | 0.994 ± 0.076 | 1.16 ± 0.11 | 0.337 ± 0.015 | 0.808 ± 0.047 | 0.611 ± 0.075 | 0.956 (active)
23 | O=C(CCC1CCCC1)Nc1cccc(F)c1 | 0.986 ± 0.059 | 1.08 ± 0.12 | 0.959 ± 0.029 | 0.999 ± 0.045 | 1.03 ± 0.091 | 1.12 ± 0.25 | 1 (active)
